# Source: PubChem BioAssay (National Center for Advancing Translational Sciences (NCATS))
# DRD3 antagonist: qHTS of D3 Dopamine Receptor Antagonist: qHTS. AID 652054, 2013. D3R cells, DiscoveRx beta-arrestin luminescence, antagonist mode; active compounds read low. max response, negative = inhibition, %. D(3) dopamine receptor (Homo sapiens), P35462. 2.5% of 360,000 active; in the data active = max response below about -50%; note: % is set by controls: 0 for no effect and ±100 for the full control effect
# Target sequence (P35462 whole entry, looked up): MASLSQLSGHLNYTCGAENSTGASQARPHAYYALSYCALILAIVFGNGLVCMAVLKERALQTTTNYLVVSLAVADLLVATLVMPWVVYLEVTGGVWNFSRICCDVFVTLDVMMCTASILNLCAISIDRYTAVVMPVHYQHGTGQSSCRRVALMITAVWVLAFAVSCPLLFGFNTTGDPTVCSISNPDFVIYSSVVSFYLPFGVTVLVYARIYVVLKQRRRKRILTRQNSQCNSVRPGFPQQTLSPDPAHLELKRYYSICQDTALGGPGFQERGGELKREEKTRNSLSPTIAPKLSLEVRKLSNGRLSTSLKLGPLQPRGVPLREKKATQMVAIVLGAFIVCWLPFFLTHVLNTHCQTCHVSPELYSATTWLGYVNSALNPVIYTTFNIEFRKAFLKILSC
#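 Cells expressing the human receptor were seeded at 1500 cells/well, incubated overnight at 37 degrees C in 5% CO2, then exposed to library compounds with dopamine controls for 90 minutes at 37 degrees C before luminescent detection.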
# DRD3 agonist: qHTS of D3 Dopamine Receptor Agonist: qHTS | D(3) dopamine receptor (Homo sapiens), P35462 | D3R DiscoveRx beta-arrestin cells, luminescence, 90 min | max activation, % | 0.58% of 410,000 active | AID 652048, 2013; in the data active = max activation above about 30%; note: 0% is about no effect
#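 Agonist-mode cell screen: cells plated at 1500/well and incubated overnight at 37 °C, then exposed to library compounds for 90 min at 37 °C. Detection reagent was added for 30–60 min at room temperature, and luminescence was read.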
# D1 PAM: Potentiators of Human D1 Dopamine Receptor: qHTS | AID 504651, 2011 | potentiation, % at 10 µM | D(1A) dopamine receptor (Homo sapiens), P21728 | HEK293 TREx D1 cells, calcium flux, dopamine EC20 potentiation | 0.036% of 360,000 active; in the data active = potentiation above about 30%; note: 0% is about no effect
# D1 agonist: Allosteric Agonists of the Human D1 Dopamine Receptor: qHTS; activation, % at 2 µM; AID 504660, 2011; HEK293 T-REx D1 cells, calcium flux, agonist mode; 1% of 360,000 active; D(1A) dopamine receptor (Homo sapiens), P21728; in the data active = activation above about 30%; note: 0% is about no effect
#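 Agonism was scored from calcium flux recorded over 180 s (1 read/s) after pintool compound addition, following a 10-cycle baseline. Cells were inducible force-coupled HEK293 TREx D1, plated overnight at 30 C and loaded with no-wash calcium dye.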
# D1 antagonist: Antagonist of Human D 1 Dopamine Receptor: qHTS | HEK293 TREx D1 cells, calcium flux, dopamine EC80; active compounds read low | activity change, negative = inhibition, % at 10 µM | 3.2% of 360,000 active; in the data active = activity change below about -30%; note: % is set by controls: 0 for no effect and ±100 for the full control effect
#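 Calcium flux readout: force-coupled, inducible Hek293 Trex D1 line, cells induced overnight at 30 C with tetracycline, dye-loaded 30–90 min at RT. Antagonism scored against EC80 dopamine challenge given 180 s after compound.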
# The depositor's hits bear a star; . = no result given; ! = not active in a repeat. An excerpt weighted towards active compounds, which were near 6% of everything screened.
SMILES,DRD3 antagonist,DRD3 agonist,D1 PAM,D1 agonist,D1 antagonist
c1ccc(CCCCN2C(Nc3ccccc3)=NC[C@@H]2Cc2ccccc2)cc1,4,-31,-10,45*,9
Brc1ccc(OCCCCN2CCCCC2)cc1,-55*,-7,2,8,-18
Fc1ccc(CN2CCN(c3ncccn3)CC2)cc1,-17,51*,-4,2,-1
CCCSc1ccc(-c2nn(-c3ccccc3)cc2/C=C(/C#N)C(=O)NCCCOC)cc1,3,-10,2,3,12
O=C(Oc1oc(-c2ccco2)nc1C=Nc1ccccc1)c1ccco1,-50*,-8,2,0,1
CCCN1C=CC(=CC=C(C#N)C#N)C=C1,-17,-15,-1,129*,-3
O=C(COC(=O)/C=C/c1cccc(C(F)(F)F)c1)NC1CCCCCC1,0,2,.,3,-15
O=C(Nc1ccc2c(c1)OCCO2)c1ccc(NC(=O)C2CCCO2)cc1 (centres undefined),-27,-4,-6,1,-49*
COc1ccc(N(CC(=O)NC2CCCCC2)C(=O)c2ccc(C)s2)c(OC)c1,-10,0,.,1,-35*
O=C(Nc1cccc(-n2cnnn2)c1)c1cc(Cl)ccc1Cl,-5,-2,-10,5,-44*
OCC(CBr)(CBr)CBr,-54*,-5,-4,4,.
Cc1ccc(N=C2c3ccccc3C(=O)C2[N+](=O)[O-])cc1C (centres undefined),-58*,-4,-4,3,-7
Cc1cc(-c2ccc(S(=O)(=O)N3CCN(c4ccc(Cl)cc4)CC3)s2)on1,.,-14,-1,2,-6
COc1cccc(NC(=O)c2ccc3nc(Cc4ccccc4)oc3c2)c1,.,5,0,7,-8
Cc1cccc(S(=O)(=O)NC2CCN(C#N)C2)c1 (centres undefined),.,.,-3,6,-16
COc1ccc(OC)c(C2C(C(=O)c3sc(C)nc3C)=C(O)C(=O)N2CCN2CCOCC2)c1 (centres undefined),-56*,-9,3,1,4
COc1ccc(OC)c(S(=O)(=O)N2CC=C(c3c(C)n(CC(=O)N4CCCC4)c4ccccc34)CC2)c1,.,14,-2,1,-1
Cc1ccccc1CNc1nc(N(C)C)nc2c1cnn2C,.,-4,0,-2,15
COc1ccc(-c2nnc(SCC(=O)Nc3ccc(C)c(Cl)c3)nc2-c2ccc(OC)c(OC)c2)cc1OC,.,-14,0,7,9
COc1ccc(CNC(=O)c2ccc3nc(C(C)C)oc3c2)cc1OC,.,-3,-2,7,-29
O=C(NC(c1ccc(Cl)cc1)c1ccsc1)C1CCN(CCOc2ccc(Cl)cc2)CC1 (centres undefined),-84*,-16,.,.,.
O=C(COc1cc(F)ccc1[N+](=O)[O-])N1N=C(c2cccs2)CC1c1ccco1 (centres undefined),-55*,-2,3,6,12
COc1cccc(C(=O)Nc2ccccc2-c2nnc(-c3ccc(C(C)(C)C)cc3)o2)c1,.,3,-3,0,16
O=C(NN=C1CCCC1)C1COc2ccccc2O1 (centres undefined),-7,43*,5,2,-1
CCc1ccc(S(=O)(=O)/N=C2\C=C(Nc3ccc(C(=O)O)cc3)C(=O)c3ccccc32)cc1,-68*,-30,.,4,2
SMILES,DRD3 antagonist,DRD3 agonist,D1 PAM,D1 agonist,D1 antagonist
Cc1ccc(NC(=O)CSC2=NN3CCCC(=O)N=C3S2)cc1Cl,-8,-9,.,25,-39*
CC(C)N(Cc1ccccc1)C(=O)c1cc2ccc3cccnc3c2[nH]1,.,5,4,6,-34*
Cc1cc(O)c(C(c2ccc(F)cc2)N2CCCCC2)c(=O)n1Cc1ccco1 (centres undefined),.,2,0,2,6
CC(C)(C)c1cc(Cl)ccc1OCCOCCN1CCCC1,-30,-29,-4,22,-4
CN(Cc1nc2ccccc2c(=O)[nH]1)C(=O)c1cccc(S(=O)(=O)N2CCCCCC2)c1,12,2,-4,-1,4
CCOc1ccc(NS(=O)(=O)c2ccc3[nH]cc(C(=O)N(C)C4CCCCC4)c(=O)c3c2)cc1,.,7,-3,5,-11
COc1ccc(C2C(C#N)=C3NC(=O)c4c(sc5c4CCCCC5)N3C3=C2C(=O)CC(C)(C)C3)cc1 (centres undefined),-87*,-12,-4,1,5
CC1Cc2cc(S(=O)(=O)CCC(=O)N3CCN(c4ccccc4)CC3)ccc2N1C(=O)C1CC1 (centres undefined),5,1,-11,7,-31*
COc1ccc(Cl)cc1-c1cc(C(=O)Nc2ccc(F)cc2)[nH]n1,-69*,-19,.,.,.
Cn1c(C(=O)O)cc2cc(Oc3ccccc3)ccc21,4,-2,0,3,12
COc1ccc([C@H]2/C=C\CN(S(=O)(=O)/C=C/c3ccccc3)[C@@H](C)C(=O)N2Cc2ccc(F)cc2)cc1,7,40*,.,.,.
N#CC1=C(SCC(=O)Nc2cccc3cccnc23)NC(=O)C(C#N)C12CCCCC2 (centres undefined),35,39*,-7,9,-27
O=C(c1ccccc1)N1CCN(CCc2ccccc2)CC1,-6,-19,0,20,2
Cc1ccccc1C(=O)c1cccn1CC(=O)NCCCN1CCCCC1,-21,-15,0,-1,15
COc1ccc(OC)c(-c2noc(CSc3nnc(Cc4ccccc4)n3-c3cccc(C)c3)n2)c1,.,6,0,11,-7
COc1ccc(-c2nc(CS(=O)(=O)CC(=O)NC3CCC(C)CC3)c(C)o2)cc1 (centres undefined),7,-3,-5,31*,-33*
Clc1ccc(-c2ccc(CN3CCCCC3)o2)cc1,-106*,-6,-3,4,7
O=c1c2sc3ccccc3c2n(Cc2cccc(F)c2)c(=O)n1CCc1ccccc1,.,0,1,3,-9
N#C/C(=C(/O)COC(=O)c1ccc2c(c1)OCCO2)c1nc2ccccc2[nH]1,-62*,-2,-11,0,7
Cc1oc(-c2cccc(Cl)c2)nc1CS(=O)(=O)CC(=O)NC(C)CCc1ccccc1 (centres undefined),.,11,-1,1,-4
Cc1ccc(-c2nn(C)c(=O)c3ccccc23)cc1S(=O)(=O)NCCN1CCOCC1,-53*,-5,0,-3,20
CCc1cccc(NC(=O)Cn2c(=O)n(CCC(=O)NCc3ccccc3Cl)c(=O)c3sccc32)c1,.,-2,1,5,1
CCOCCCn1c(SCC(=O)Nc2ccc(C)cc2)nc2ccccc2c1=O,.,-4,2,-1,0
Cc1ccccc1CN1CCc2nc(Nc3ccc4c(c3)OCCO4)ncc2C1,.,-17,3,2,-1
